Hit rate of the full screen: of about 340,000 compounds, about 2,300 (0.68%) were called active. No stated cut-off is given here; in the data, active means growth rescue above about 28% (passing the limit was not always enough); inconclusive means no clear call, values can overlap the other calls. Only a selection was taken, and actives are over-represented in it overall.
assay: rescue of yeast from PfHsp40 toxicity, primary screen, S. cerevisiae, ATP luminescence (AID 504582);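 further: yeast W303a lacking pdr1 and pdr3 grown in galactose medium; growth measured after three days at 30 °C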; conditions: S. cerevisiae expressing PfHsp40, growth rescue, at 12.5 µM, hits give high values

| Structure (SMILES) | growth rescue |
| --- | --- |
| O=C(CNC(=O)c1ccc(-c2ccccc2)cc1)OCc1ccc(Cl)cc1 | -0.241% (inactive) |
| COc1ccc(NC(=O)C/C(C)=N/NC(=O)c2cnccn2)cc1Cl | -1.24% (inactive) |
| Cc1cccc(NC(=O)c2ccc(S(=O)(=O)N(C)c3ccccc3)cc2)n1 | -1.12% (inactive) |
| Cc1ccc2nc(C)c3c(c2c1)N(c1ccccc1)CC3 | -0.127% (inactive) |
| COc1cccc(/C=N/Nc2ncc(C(F)(F)F)cc2Cl)c1O | 233% (active) |
| Cc1cc(C(=O)NCCc2ccc(Cl)cc2)c(C)o1 | 52.1% (active) |
| CN1CCN(c2nc(Nc3ccc(O)cc3)nc3ccccc23)CC1 | -0.529% (inactive) |
| O=C(NCCCCO)C(F)(F)C(F)(F)C(F)(F)C(=O)NCCCCO | -1.94% (inactive) |
| Brc1ccc(-c2n(-c3ccccn3)c3ccccc3[n+]2-c2ccccn2)cc1 | 0.665% (inactive) |
| COc1ccc(NC(=O)CSc2nc3ccccc3c(=O)n2C)cc1 | -2.46% (inactive) |
| Cc1ccc(S(=O)(=O)NCC(=O)N(CC(=O)NC(C)(C)C)Cc2cccs2)cc1 | -1.96% (inactive) |
| O=C(/C=N/O)Nc1ccccc1 | -1.81% (inactive) |
| CCN(C(=O)CSc1nnnn1-c1ccc(OC)cc1)C1CCS(=O)(=O)C1 (stereo not drawn) | -0.617% (inactive) |
| O=S(=O)(c1ccc(OCC(O)CN2CCN(c3ccccc3Cl)CC2)cc1)N1CCOCC1 (stereo not drawn) | 2.31% (inactive) |
| O=C(CSc1ccc(-c2ccc(-n3cccn3)cc2)nn1)Nc1ccc([N+](=O)[O-])cc1 | 0.191% (inactive) |
| Cc1ccc(-n2c(C)nnc2SCC(=O)NC2CC2)cc1 | 0.655% (inactive) |
| CC(C)c1ccc(Nc2nnc(SCC(=O)c3nnc(-c4ccccc4)o3)s2)cc1 | 200% (active) |
| COc1ccc(C2OC(=O)CC2C(=O)NC(C)C)cc1 (stereo not drawn) | -0.42% (inactive) |
| COc1ccc(C(CNC(=O)c2ccc(S(=O)(=O)Nc3ccccc3F)cc2)N(C)C)cc1 (stereo not drawn) | 33.3% (active) |
| CC(=O)C(C)n1cnc2scc(-c3ccc(C)cc3)c2c1=O (stereo not drawn) | 0.285% (inactive) |
| O=C(CN1C(=O)C2C3C=CC(C3)C2C1=O)Nc1nc(-c2ccccn2)cs1 (stereo not drawn) | -0.446% (inactive) |
| CCCC(C(=O)n1nc(C)cc1C)C(NS(=O)(=O)c1ccc(C)cc1)c1ccccc1 (stereo not drawn) | 5.61% (inactive) |
| Cn1cccc1C(C#N)c1ccccc1C#N (stereo not drawn) | -0.257% (inactive) |
| O=C(/C=C/c1ccccc1)Oc1coc(CSc2ncccn2)cc1=O | 1.58% (inactive) |
| NS(=O)(=O)c1ccc(CCNC(=O)c2ccc(Cl)c(S(=O)(=O)N3CCCCCC3)c2)cc1 | 0.571% (inactive) |
| O=C(COc1ccccc1[N+](=O)[O-])N/N=C/c1ccc[nH]1 | -1% (inactive) |
| O=C(c1noc2c1CCCC2)N1CCc2ccccc2C1 | -0.161% (inactive) |

| Structure (SMILES) | growth rescue |
| --- | --- |
| O=C(O)CN1c2cccc3cccc(c23)S1(=O)=O | 0.021% (inactive) |
| COc1ccc(C(=O)CN2C(=O)NC(C)(c3ccc(C)cc3)C2=O)cc1OC (stereo not drawn) | 0.439% (inactive) |
| CCCCNC(=O)CSc1nccn1Cc1ccccc1 | 0.912% (inactive) |
| CCCc1nc2scc(-c3ccc(C)cc3)c2c(=O)n1N | 0.943% (inactive) |
| O=C(COC(=O)CCOc1ccccc1)Nc1cc(S(=O)(=O)N2CCCCC2)ccc1Cl | 1.68% (inactive) |
| O=c1ccc2cc(S(=O)(=O)NCCCc3ccccc3)ccc2[nH]1 | 30.5% (active) |
| Cc1ccc(Cc2cncc(O)c2)cc1S(=O)(=O)O | -2.67% (inactive) |
| CCC(CC)NC(=O)/C=C/c1cccc([N+](=O)[O-])c1 | -2.62% (inactive) |
| S=C(NCCCc1ccccc1)Nc1ccc(Br)cc1 | 263% (active) |
| COc1ccc(N(C)S(=O)(=O)c2ccc3c(c2)CC(C)N3C(=O)C2CC2)c(OC)c1 (stereo not drawn) | 2.19% (inactive) |
| CCOC(=O)c1ccc(N2C(=O)CC(N3CCN(C(=O)c4ccccc4)CC3)C2=O)cc1 (stereo not drawn) | 53.1% (active) |
| CC(=O)NNc1cc(=O)c2c(=O)n(C)c(=O)n(C)c2[nH]1 | -1.81% (inactive) |
| CNC(=S)N1CCC(NC(=O)C(Cc2ccc(F)cc2)NC(C)=O)CC1 (stereo not drawn) | -1.81% (inactive) |
| COc1ccc(C2Nc3ccccc3C(=O)N2c2ccc(Cl)cc2)cc1Cn1cc([N+](=O)[O-])cn1 (stereo not drawn) | 0.089% (inactive) |
| COC(=O)C1CCCCN1C(=O)c1ccc(OC2CCN(C(C)=O)CC2)c(OC)c1 (stereo not drawn) | 1.77% (inactive) |
| COc1ccc(CCNC(=O)COc2ccc3c(c2)OCO3)cc1 | -0.845% (inactive) |
| O=S(=O)(c1cccc2nonc12)N1CCN(c2cccc(Cl)c2)CC1 | 1.52% (inactive) |
| CC(C)N(C(=O)CSc1nnc(NC2CC2)s1)c1ccccc1 | 0.892% (inactive) |
| CCc1ccc(OCC(=O)OCC(=O)c2c(N)n(C)c(=O)n(C)c2=O)cc1 | 1.51% (inactive) |
| COC(=O)Cn1cnc2scc(-c3ccc(C)c(C)c3)c2c1=O | 151% (active) |
| C/C(=N/Nc1nc(-c2ccccc2)c(CC(=O)O)s1)c1ccccc1 | -0.261% (inactive) |
| Cc1cc(C)cc(OCC(=O)NNC(=O)c2cc3ccccc3oc2=O)c1 | -1.97% (inactive) |
| CN(C)CC(O)COc1ccc(C(C)(C)c2ccc(OCC(O)CN(C)C)cc2)cc1 (stereo not drawn) | 26.9% (active) |
| Cc1ccc(-c2nn(-c3ccccc3)cc2C(=O)NC2CCC(O)CC2)cc1 (stereo not drawn) | -0.972% (inactive) |
| N#Cc1ccc(C(=O)OCC(=O)NC(=O)NC2CCCCC2)cc1 | 0.27% (inactive) |
| COc1cnc(-c2ccccn2)nc1Oc1ccc(C(C)(C)C)cc1 | 162% (active) |
